# Results taken from PubChem BioAssay (NCI).
# About 79,000 compounds went through this panel and 15% of them were active in at least one assay; those are over-represented in the sample as a whole. A number with no mark means an inactive call. Active and inactive are the calls of the source. Rule as the data show it: active = growth inhibition above about 70%; inactive = the rest.
# Assay: NCI Yeast Anticancer Drug Screen. Data for the sgs1 mgt1 strain (AID 161);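 also: 0% = growth of cultures given vehicle only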
# Details: S. cerevisiae sgs1 mgt1 strain, active compounds read high
# Procedure: Growth inhibition of yeast strains with defined genetic alterations is measured as a screen for potential anti-cancer activity. Selected strains with alterations in DNA damage repair or cell cycle control were exposed to compounds and growth inhibition was measured relative to vehicle treated controls. The strain used in this assay is sgs1 mgt1
# [1] = at 5.0 µM (retest, dose inferred, filed as 0.5)
# [2] = at 50.0 µM (retest, dose inferred, filed as 5.0)
Structure (SMILES),growth inhibition [1],growth inhibition [2],growth inhibition (at 50.0 µM)
COc1ccc(-c2nc3c(C(=O)NCCN(C)C)cccc3c3ccccc23)cc1,-12%,55%,13.9%
O=C(CC(=O)c1ccccc1)CC(=O)c1cccc(Cl)c1,-1%,87% (active),76.2% (active)
O=C(O)CC(NC(=O)CP(=O)(O)O)C(=O)O.[NH-]C1CCCCC1[NH-].[Pt+2] (configuration not stated),26%,11%,-27.9%
C=C1C(=O)O[C@@H]2C[C@@]3(C)CCC[C@H](C)C3=C[C@H]12,24%,98% (active),81.7% (active)
Cc1c(CNc2ccc(Cl)c(Cl)c2Cl)cnc2nc(N)nc(N)c12,19%,52%,64.5%
CCc1cccc(C)c1N1C(=O)C(=O)C(c2nc3ccccc3o2)/C(=N\NS(=O)(=O)c2ccc(C)cc2)C1=O (configuration not stated),6%,2%,4.4%
O=C1/C(=C/c2cccc(Br)c2)CCc2ccccc21,13%,58%,61.4%
CCCCCC(/C=N/Nc1nc(C)cc(=O)[nH]1)=C\c1ccccc1,3%,81% (active),29.9%
CC1(C)c2ccccc2Cc2cc3ccccc3nc21,-5%,97% (active),90.2% (active)
O=C(c1ccccc1)C(Br)CCCC(Br)C(=O)c1ccccc1 (configuration not stated),19%,81% (active),96% (active)
C[C@]12CCC(=O)C=C1CC[C@@H]1[C@@H]2[C@@H](O)C[C@@]2(C)[C@H]1CC[C@]2(O)C(=O)COC(=O)CCC1CCCC1,51%,96% (active),82% (active)
COc1ccc(C2c3cc4c(cc3OC(O)(CO)C2C(=O)O)OCO4)cc1 (configuration not stated) (tested in a mixture with another compound),-6%,40%,27.8%
CC(c1ccc2cccc(F)c2c1)c1ccccc1C(=O)O (configuration not stated),-1%,96% (active),98.2% (active)
O=C1C=CC(=O)c2c1cc1ccccc1c2O,6%,98% (active),1.4%
